Measurements published in the supplement of paper PMC11006884.
Of roughly 6,500 targets only a part is listed; those with a hit were picked by preference. About 2% of all pairs of compound and target were hits.

Each target was assayed with COC(=O)C#Cc1ccccc1 [methyl 3-phenylpropiolate] (assay: log2 ratio of iodoacetamide-alkyne labeling of the cysteine site, DMSO over compound (competition); higher = stronger covalent engagement of the cysteine by the compound, active = 1 or more). Conditions: 500 µM; treatment time 1 h; system: HEK293T cell lysate.
Method in brief: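 HEK293T lysate at 2 mg/mL was treated with vehicle or electrophile (500 µM) for 1 h at ambient temperature, then labelled with iodoacetamide alkyne (1 h), clicked to sCIP-TMT reagents, pooled, digested with trypsin overnight at 37 °C, enriched on streptavidin and eluted with acid. Peptides were analysed by Orbitrap Eclipse LC-MS/MS with FAIMS and quantified in FragPipe, using duplicate channels and three replicates, with cysteines quantified in only one replicate excluded. The log2 competition ratio for each cysteine is the mean control-channel reporter intensity divided by the mean compound-channel reporter intensity.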

Chain of UniProt Q14980 (Q14980 whole entry, looked up): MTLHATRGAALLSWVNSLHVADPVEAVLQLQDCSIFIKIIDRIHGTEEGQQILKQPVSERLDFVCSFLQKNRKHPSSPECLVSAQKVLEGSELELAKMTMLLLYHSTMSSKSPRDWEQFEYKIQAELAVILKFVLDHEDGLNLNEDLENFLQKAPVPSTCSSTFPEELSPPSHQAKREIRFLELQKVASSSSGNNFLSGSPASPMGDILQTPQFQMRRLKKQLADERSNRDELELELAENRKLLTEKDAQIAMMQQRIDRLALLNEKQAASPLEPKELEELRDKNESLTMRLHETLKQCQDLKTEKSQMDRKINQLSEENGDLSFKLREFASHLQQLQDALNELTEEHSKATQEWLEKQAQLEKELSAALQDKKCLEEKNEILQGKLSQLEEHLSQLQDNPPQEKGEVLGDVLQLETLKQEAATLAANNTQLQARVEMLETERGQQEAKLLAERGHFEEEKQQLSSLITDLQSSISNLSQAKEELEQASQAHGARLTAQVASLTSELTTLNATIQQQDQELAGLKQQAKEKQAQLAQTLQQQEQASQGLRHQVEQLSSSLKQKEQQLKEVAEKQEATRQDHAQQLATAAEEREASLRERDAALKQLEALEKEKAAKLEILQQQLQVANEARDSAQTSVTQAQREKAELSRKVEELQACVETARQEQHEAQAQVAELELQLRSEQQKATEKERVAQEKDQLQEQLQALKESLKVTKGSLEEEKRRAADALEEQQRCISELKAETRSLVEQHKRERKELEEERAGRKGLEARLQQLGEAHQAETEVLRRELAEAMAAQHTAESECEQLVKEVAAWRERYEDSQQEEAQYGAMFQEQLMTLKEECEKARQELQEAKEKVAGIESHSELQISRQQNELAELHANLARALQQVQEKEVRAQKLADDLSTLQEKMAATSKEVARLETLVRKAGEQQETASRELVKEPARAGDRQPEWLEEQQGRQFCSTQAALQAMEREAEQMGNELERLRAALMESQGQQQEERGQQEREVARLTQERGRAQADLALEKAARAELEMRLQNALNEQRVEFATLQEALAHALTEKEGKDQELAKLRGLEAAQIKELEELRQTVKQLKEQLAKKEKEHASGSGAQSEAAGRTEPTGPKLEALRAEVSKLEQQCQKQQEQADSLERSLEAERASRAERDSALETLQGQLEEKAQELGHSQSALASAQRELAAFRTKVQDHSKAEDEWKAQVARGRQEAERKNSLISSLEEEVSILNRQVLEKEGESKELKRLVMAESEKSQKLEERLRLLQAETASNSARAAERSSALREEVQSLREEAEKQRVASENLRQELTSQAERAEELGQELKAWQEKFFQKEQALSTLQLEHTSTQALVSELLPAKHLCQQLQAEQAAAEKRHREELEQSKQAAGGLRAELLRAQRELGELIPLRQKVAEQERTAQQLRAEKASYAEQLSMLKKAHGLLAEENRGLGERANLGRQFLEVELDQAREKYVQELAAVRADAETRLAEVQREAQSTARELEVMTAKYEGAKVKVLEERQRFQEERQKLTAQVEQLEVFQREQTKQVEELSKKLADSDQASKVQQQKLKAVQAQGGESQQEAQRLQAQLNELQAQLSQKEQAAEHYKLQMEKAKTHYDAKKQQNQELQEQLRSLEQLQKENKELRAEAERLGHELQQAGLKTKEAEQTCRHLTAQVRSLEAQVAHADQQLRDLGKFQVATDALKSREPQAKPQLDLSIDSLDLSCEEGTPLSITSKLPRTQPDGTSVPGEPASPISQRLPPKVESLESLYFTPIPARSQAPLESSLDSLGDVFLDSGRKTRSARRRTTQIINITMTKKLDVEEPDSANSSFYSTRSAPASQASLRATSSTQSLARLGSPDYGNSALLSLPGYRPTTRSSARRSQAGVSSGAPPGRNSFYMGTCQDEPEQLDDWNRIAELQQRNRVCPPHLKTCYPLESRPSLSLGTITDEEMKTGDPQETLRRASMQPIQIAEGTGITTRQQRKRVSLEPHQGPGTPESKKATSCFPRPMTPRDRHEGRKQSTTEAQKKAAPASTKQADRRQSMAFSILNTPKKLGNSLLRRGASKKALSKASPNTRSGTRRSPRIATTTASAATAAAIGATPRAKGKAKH
Chain of UniProt Q15022 (Q15022 whole entry, looked up): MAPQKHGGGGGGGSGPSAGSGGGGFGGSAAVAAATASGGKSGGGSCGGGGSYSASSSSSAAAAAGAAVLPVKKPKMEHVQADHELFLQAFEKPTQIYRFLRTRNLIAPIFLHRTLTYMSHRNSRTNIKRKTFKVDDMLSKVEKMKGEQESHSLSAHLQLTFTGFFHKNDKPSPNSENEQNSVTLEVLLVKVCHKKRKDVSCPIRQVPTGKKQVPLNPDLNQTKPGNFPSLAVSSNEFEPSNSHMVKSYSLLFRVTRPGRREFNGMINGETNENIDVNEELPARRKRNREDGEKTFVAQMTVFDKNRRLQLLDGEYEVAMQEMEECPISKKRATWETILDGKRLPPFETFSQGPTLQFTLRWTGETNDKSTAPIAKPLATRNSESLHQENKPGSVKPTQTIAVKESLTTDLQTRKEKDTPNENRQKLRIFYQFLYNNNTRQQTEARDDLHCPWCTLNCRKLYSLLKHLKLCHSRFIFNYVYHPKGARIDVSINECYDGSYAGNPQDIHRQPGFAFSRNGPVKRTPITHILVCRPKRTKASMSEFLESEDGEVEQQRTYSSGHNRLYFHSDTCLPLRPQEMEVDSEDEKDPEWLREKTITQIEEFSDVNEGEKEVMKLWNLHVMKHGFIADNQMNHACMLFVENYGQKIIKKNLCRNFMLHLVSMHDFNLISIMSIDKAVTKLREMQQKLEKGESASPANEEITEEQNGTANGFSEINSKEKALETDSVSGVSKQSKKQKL
Chain of UniProt Q13418 (Q13418 whole entry, looked up): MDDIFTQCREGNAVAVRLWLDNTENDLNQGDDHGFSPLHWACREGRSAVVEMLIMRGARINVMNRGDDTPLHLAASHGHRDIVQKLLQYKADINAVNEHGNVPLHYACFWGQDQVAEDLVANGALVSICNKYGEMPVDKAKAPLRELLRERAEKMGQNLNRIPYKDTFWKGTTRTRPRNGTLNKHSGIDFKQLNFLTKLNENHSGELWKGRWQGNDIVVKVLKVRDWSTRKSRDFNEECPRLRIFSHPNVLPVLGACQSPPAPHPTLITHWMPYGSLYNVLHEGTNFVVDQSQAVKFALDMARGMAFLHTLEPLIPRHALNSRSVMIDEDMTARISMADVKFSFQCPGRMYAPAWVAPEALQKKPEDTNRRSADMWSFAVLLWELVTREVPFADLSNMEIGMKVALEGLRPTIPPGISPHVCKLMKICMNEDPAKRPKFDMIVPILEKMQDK
Chain of UniProt P85037 (P85037 whole entry, looked up): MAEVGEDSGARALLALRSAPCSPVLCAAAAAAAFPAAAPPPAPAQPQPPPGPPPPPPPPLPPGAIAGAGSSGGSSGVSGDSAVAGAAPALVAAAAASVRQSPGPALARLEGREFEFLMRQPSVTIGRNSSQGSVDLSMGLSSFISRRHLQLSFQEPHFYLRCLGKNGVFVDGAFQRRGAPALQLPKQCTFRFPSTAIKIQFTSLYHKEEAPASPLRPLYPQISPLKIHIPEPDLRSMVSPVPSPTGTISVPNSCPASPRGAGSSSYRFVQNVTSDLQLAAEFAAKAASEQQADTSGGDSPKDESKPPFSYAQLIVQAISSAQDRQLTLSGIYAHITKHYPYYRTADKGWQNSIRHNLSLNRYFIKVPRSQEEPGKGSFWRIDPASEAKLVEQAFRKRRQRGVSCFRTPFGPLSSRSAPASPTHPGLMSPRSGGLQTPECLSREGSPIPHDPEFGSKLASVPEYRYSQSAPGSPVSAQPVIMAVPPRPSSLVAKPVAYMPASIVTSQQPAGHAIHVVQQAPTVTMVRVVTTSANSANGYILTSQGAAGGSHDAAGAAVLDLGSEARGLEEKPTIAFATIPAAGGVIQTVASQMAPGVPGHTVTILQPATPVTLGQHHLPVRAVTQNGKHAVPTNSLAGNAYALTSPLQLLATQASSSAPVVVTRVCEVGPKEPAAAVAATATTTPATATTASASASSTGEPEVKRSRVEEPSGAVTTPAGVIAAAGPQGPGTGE
Chain of UniProt Q15459 (Q15459 whole entry): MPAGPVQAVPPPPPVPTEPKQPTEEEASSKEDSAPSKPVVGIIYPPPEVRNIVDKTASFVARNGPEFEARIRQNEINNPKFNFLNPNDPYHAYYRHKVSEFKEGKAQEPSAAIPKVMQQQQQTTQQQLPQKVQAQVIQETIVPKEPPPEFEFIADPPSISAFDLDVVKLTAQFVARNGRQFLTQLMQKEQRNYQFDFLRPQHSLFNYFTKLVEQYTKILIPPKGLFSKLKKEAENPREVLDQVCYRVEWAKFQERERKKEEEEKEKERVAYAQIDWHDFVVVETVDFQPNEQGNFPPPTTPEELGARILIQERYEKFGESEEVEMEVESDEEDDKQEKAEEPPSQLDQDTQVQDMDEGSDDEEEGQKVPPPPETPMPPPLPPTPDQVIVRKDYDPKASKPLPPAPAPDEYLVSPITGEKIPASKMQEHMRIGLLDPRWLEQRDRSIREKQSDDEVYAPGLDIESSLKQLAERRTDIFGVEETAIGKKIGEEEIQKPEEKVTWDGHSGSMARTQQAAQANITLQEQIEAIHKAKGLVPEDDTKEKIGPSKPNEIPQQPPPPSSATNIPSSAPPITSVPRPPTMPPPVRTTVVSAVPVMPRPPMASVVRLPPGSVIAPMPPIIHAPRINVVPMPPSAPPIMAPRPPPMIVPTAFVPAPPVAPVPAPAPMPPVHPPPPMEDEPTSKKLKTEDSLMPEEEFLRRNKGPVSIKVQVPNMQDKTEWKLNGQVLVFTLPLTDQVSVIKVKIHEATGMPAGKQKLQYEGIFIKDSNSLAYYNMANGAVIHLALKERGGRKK
Chain of UniProt P62633 (P62633 whole entry, looked up): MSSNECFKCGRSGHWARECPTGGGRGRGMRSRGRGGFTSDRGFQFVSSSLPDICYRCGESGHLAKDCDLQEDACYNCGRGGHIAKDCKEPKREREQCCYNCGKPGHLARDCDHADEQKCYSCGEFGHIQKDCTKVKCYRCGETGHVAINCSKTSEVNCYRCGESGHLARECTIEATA

Question: How did the “log2 ratio of iodoacetamide-alkyne labeling” value (shortened to “log2 ratio”) turn out when UniProt P62241_C71 was run?
Answer: Its value is 0.335 (inactive).

Question: Which “log2 ratio” value does the source give for SPTBN1 C112 (UniProt Q01082) here?
Answer: The value was 0.622 (inactive).

Question: With ILK C346 (UniProt Q13418) as the target, how does the “log2 ratio” value read?
Answer: Its value is 1.8 (active).

Question: How did the “log2 ratio” value turn out when YARS C250 (UniProt P54577) was run?
Answer: Its value is 0.0441 (inactive).

Question: CTTN C112 (UniProt Q14247) was tested. Which “log2 ratio” value did it give?
Answer: Its value is 0.88 (inactive).

Question: FOXK1 C254 (UniProt P85037) was tested. Which “log2 ratio” value did it give?
Answer: Its value is 1.18 (active).

Question: Which “log2 ratio” value does the source give for MDC1 C128 (UniProt Q14676) here?
Answer: The value was 0.14 (inactive).

Question: CASP8 C360 (UniProt Q14790) was tested. Which “log2 ratio” value did it give?
Answer: The value was 1.2 (active).

Question: For CNBP C140 (UniProt P62633), which “log2 ratio” value is on record?
Answer: The value was 0.134 (inactive).

Question: AP1B1 C129 (UniProt Q10567) was tested. Which “log2 ratio” value did it give?
Answer: The value was 0.414 (inactive).

Question: SF3A1 C244 (UniProt Q15459) was tested. Which “log2 ratio” value did it give?
Answer: Its value is 0.0803 (inactive).

Question: For PPA1 C114 (UniProt Q15181), which “log2 ratio” value is on record?
Answer: Its value is -0.223 (inactive).

Question: With UniProt Q00341_C683 as the target, how does the “log2 ratio” value read?
Answer: Its value is -0.0455 (inactive).

Question: With DYNC1H1 C4510 (UniProt Q14204) as the target, how does the “log2 ratio” value read?
Answer: Its value is 0.182 (inactive).

Question: HNRNPH2 C34 (UniProt P55795) was tested. Which “log2 ratio” value did it give?
Answer: Its value is 0.0589 (inactive).

Question: For UniProt P62753_C12, which “log2 ratio” value is on record?
Answer: The value was 0.196 (inactive).

Question: For RPL7A C174 (UniProt P62424), which “log2 ratio” value is on record?
Answer: Its value is -0.0802 (inactive).

Question: DST C7524 (UniProt Q03001) was tested. Which “log2 ratio” value did it give?
Answer: Its value is 0.174 (inactive).

Question: With HK2 C158 (UniProt P52789) as the target, how does the “log2 ratio” value read?
Answer: Its value is 0.246 (inactive).

Question: For CBX2 C340 (UniProt Q14781), which “log2 ratio” value is on record?
Answer: The value was 0.654 (inactive).

Question: For RRP12 C799 (UniProt Q5JTH9), which “log2 ratio” value is on record?
Answer: Its value is 0.107 (inactive).

Question: Which “log2 ratio” value does the source give for NUBP1 C22 (UniProt P53384) here?
Answer: The value was 2.24 (active).

Question: Which “log2 ratio” value does the source give for UniProt Q02040_C549 here?
Answer: Its value is 1.74 (active).

Question: For NUMA1 C961 (UniProt Q14980), which “log2 ratio” value is on record?
Answer: The value was 1.55 (active).

Question: How did the “log2 ratio” value turn out when REEP5 C18 (UniProt Q00765) was run?
Answer: The value was 0.482 (inactive).

Question: PMS2 C798 (UniProt P54278) was tested. Which “log2 ratio” value did it give?
Answer: The value was -0.143 (inactive).

Question: For MAP7D1 C373 (UniProt Q3KQU3), which “log2 ratio” value is on record?
Answer: Its value is 0.815 (inactive).

Question: UniProt P60891_C41 was tested. Which “log2 ratio” value did it give?
Answer: Its value is -0.0365 (inactive).

Question: SQSTM1 C113 (UniProt Q13501) was tested. Which “log2 ratio” value did it give?
Answer: The value was 1.2 (active).

Question: With NUP98 C1590 (UniProt P52948) as the target, how does the “log2 ratio” value read?
Answer: Its value is 0.601 (inactive).

Question: With SUZ12 C325 (UniProt Q15022) as the target, how does the “log2 ratio” value read?
Answer: The value was 1.07 (active).

Question: EEA1 C1405 (UniProt Q15075) was tested. Which “log2 ratio” value did it give?
Answer: Its value is 0.0817 (inactive).

Question: With UniProt Q02930_C69 as the target, how does the “log2 ratio” value read?
Answer: Its value is 1.09 (active).

Question: NDUFA5 C17 (UniProt Q16718) was tested. Which “log2 ratio” value did it give?
Answer: Its value is 0.144 (inactive).

Question: Which “log2 ratio” value does the source give for COASY C140 (UniProt Q13057) here?
Answer: The value was 1.16 (active).
